# Test results as given in PubChem BioAssay (NCI).
# This is part of a sample that, as a whole, favours compounds with a hit. Of some 83,000 tested, about 20% had one in any assay.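 A percent growth of 40 corresponds to 60% growth inhibition; 0 means no net growth; -100 means all cells died. Active threshold: below 10.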 Unmarked numbers belong to inactive results. Active and inactive are the calls of the source.
# System: MDA-MB-468 breast
# Assay: NCI-60 one-dose screen, 48 h (100 = growth as untreated, 0 = no growth, -100 = all killed)
# Settings: 10 µM unless noted
row,SMILES,growth
1,O=C(Nc1ccccc1Cl)OCCN1CCOCC1,109%
2,O=C1[C@H]2Cc3c([nH]c4ccccc34)[C@H](c3ccc(Cl)cc3)N2C(=O)CN1C1CCN(Cc2c(Cl)cccc2Cl)CC1,57.5%
3,O=C1COCCN1c1ccc(NCc2cn(C(=O)c3ccc(Cl)cc3)c3ccccc23)cc1,-66.6% (active)
4,C[C@]12CC[C@@H]3c4ccc(O)cc4CC[C@H]3[C@@H]1CC[C@@H]2NS(=O)(=O)c1cccc(Br)c1,53.8%
5,CCCc1c(CC)c(=N)c2ccccc2n1C,58.7%
6,COc1cccc(CCC2C(=O)CCCC2=O)c1,115%
7,N#C/C(=C/c1ccc([N+](=O)[O-])cc1)n1nnc2cc(F)c(F)cc21,19.8%
8,OC(CCCCCCCCC(O)CN1CCc2ccccc2C1)CN1CCc2ccccc2C1 (stereo not given),127%
9,Cn1c(C#N)ccc1-c1ccc(F)c(NC(=O)c2ccc(F)cc2)c1,35.6%
10,CCN1C(=O)N(CC)C2C1NN=c1s/c(=C\c3cccc([N+](=O)[O-])c3)c(=O)n12 (stereo not given),3.95% (active)
11,Cc1[nH]c(-c2cc(N)ccc2Cl)c2c1C(=O)CCCC2,-5.42% (active)
12,Nc1nc(N)c(-c2ccc(Cl)c(Cl)c2)c(CBr)n1,84%
13,O=C(Nc1cccc2[nH]c(C(F)(F)F)nc12)c1ccc(Br)cc1F,11.9%
14,CCCn1cnc2c(c1=N)C(c1ccc(Cl)cc1)c1sc3c(C)cccc3c1O2 (stereo not given),30.9%
15,CC(=S)Nc1ccccc1,103%
16,Cn1c(-c2ccccc2)cc(=O)cc1-c1ccccc1,68.7%
17,CCCCCCN(CCCCCC)CC(O)c1cccc2ccc(Cl)cc12 (stereo not given),87.6%
18,NNc1cccc(/C=C/c2ccccc2)cc1=O,38.3%
19,CC(C)c1ccc(C(C)C(=O)N(CC2=C(C(C)c3ccccn3)c3ccccc3C2)C(C)C)cc1 (stereo not given),24.9%
20,CCCC(CCC)(C(N)=O)C(=O)O,105%

row,SMILES,growth
1,CCCCCCCCCCCC(c1ccccc1)N(C)C (stereo not given),95.4%
2,CC(C)c1ncc(CO)n1Cc1c(Cl)cccc1Cl,97.5%
3,OCCNC(=S)Nc1ccc(-c2nc(N3C[C@H]4CC[C@@H](C3)O4)c3cccn3n2)cc1,-24.6% (active)
4,Nc1nc(N)c(N=Nc2c(Br)cc(S(N)(=O)=O)cc2Br)c(N)n1,54%
5,O=C(CN1CCN(c2cc3c(cc2F)c(=O)c(C(=O)O)cn3C2CC2)CC1)N/N=C/c1ccncc1,99.6%
6,CCOC(=O)NNc1nncc2ccccc12,105%
7,COc1ccc2c3c(c(OCCCN(C)C)nc2c1)-c1ccc(Cl)cc1C3=O,43.5%
8,COC(=O)[C@]12CC[C@@H](C)[C@H](C)[C@@H]1C1=CC[C@@H]3[C@@]4(C)C(C=O)=C[C@@](C)(COC(=O)c5ccco5)C4=CC[C@@]3(C)[C@]1(C)CC2,5.01% (active)
9,COc1cc(/C=C2\C(=O)Nc3ccccc32)cc(OC)c1O,20.4%
10,Cc1ccc(NC(=O)C(Cl)Cl)cc1,90.9%
11,O=c1oc2ccccc2cc1-c1csc(N/N=C/c2cc3ccccc3nc2Cl)n1,105%
12,C=C(C)[C@@H]1CC[C@]2(COC3CCCCO3)CC[C@]3(C)[C@H](CC[C@@H]4[C@@]5(C)C=C(C=O)C(=O)C(C)(C)[C@@H]5CC[C@]43C)[C@@H]12 (stereo not given in full),-53.1% (active)
13,COc1ccc(Nc2nccc(Nc3ccc4[nH]ncc4c3)n2)cc1,44%
14,CCCCCC(C)c1ccc(O)c(C)c1 (stereo not given),101%
15,COc1cc(C(=O)O/N=C(\N)Cc2cccc3ccccc23)cc(OC)c1OC,-72.1% (active)
16,COc1cc(C2C(C(=O)c3cccs3)=C(O)C(=O)N2CCN2CCOCC2)cc(OC)c1OC (stereo not given),101%
17,Cc1nn(-c2ccccc2)c(Cl)c1/C=C(/NC(=O)c1ccccc1)c1nc2ccccc2[nH]1,113%
18,COc1ccc(NC(=O)c2cc(NCc3cc(O)ccc3O)ccc2O)cc1,88.5%
19,COc1ccccc1N1C(=O)/C(=C/C2=Cc3ccccc3OC2)SC1=S,95%
20,COc1ccc(/C=C/c2nnc(/C=C/c3ccc(OC)c(OC)c3)o2)cc1OC,19%
